{"source": "PubChem BioAssay AID1347075", "about": "(National Center for Advancing Translational Sciences (NCATS), 2019)", "note": "About 5,500 (1.4%) of roughly 400,000 compounds were called active. A call without a number means that no potency is given here. About 9% were inconclusive and are not listed. The call rests on the fitted dose curve; in most records, active means well fitted cell-killing curve with a large enough effect; inconclusive means small, poorly fitted or top-dose-only effect, or effect the other way; inactive means flat fitted curve, though single readings scatter. For the sample, actives were picked, then their nearest neighbours and some compounds at random. Potency means the concentration at half of the fitted maximal effect."}
{"test": "qHTS assay for MDR1-selective chemotherapeutics: Primary screen using the parental adenocarcinoma cell KB-3-1; further: nearly all actives have a fitted effect of over 60% in size", "settings": "KB-3-1 viability, CellTiter-Glo ATP luminescence, 72 h; series mostly up to 46.1 µM", "in_short": "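Multi-concentration cytotoxicity screen in KB-3-1 cells grown in DMEM lacking phenol red with 10% FBS. After 72 h at 37 °C with compound, ATP-dependent luminescence was recorded.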"}
{"smiles": "CC1CC(C)CN(C/C=C/c2ccccc2[N+](=O)[O-])C1", "note": "(stereo unspecified)", "Potency": "inactive"}
{"smiles": "Cc1ccccc1C(=O)Nc1sc2c(c1C(=O)N1CCC(C)CC1)CCCC2", "Potency": "inactive"}
{"smiles": "CCOc1cc(NC(=O)Nc2ccccc2)c(OCC)cc1NC(=O)CC", "Potency": "inactive"}
{"smiles": "CCCCn1c(=N)c(S(=O)(=O)c2ccccc2)cc2c(=O)n3cccc(C)c3nc21", "Potency": "inactive"}
{"smiles": "COc1ccc(CN2CCOC2=O)cc1OC", "Potency": "inactive"}
{"smiles": "Cc1ccc(S(=O)(=O)C2(S(=O)(=O)c3ccc(C)cc3)CCCC2)cc1", "Potency": "6.51 µM (active)"}
{"smiles": "Cc1ccc(C(=O)N/C(=C/c2ccc(-c3cccc([N+](=O)[O-])c3)o2)C(=O)NCCCN(C)C)cc1", "Potency": "inactive"}
{"smiles": "COc1ccc(C(=O)NNc2cc(C)nc(NNC(=O)c3ccc(OC)cc3)n2)cc1", "Potency": "inactive"}
{"smiles": "CCn1cc(C(=O)NCc2ccccc2)c(=O)c2cc(S(=O)(=O)N3CCCCC3)ccc21", "Potency": "inactive"}
{"smiles": "Cc1cc(NC(=O)CSc2nc3c(cc2C#N)CCCCC3)no1", "Potency": "5.8 µM (active)"}
{"smiles": "CC1CCCCN1S(=O)(=O)c1ccc(C(=O)Nc2nnc(-c3cccs3)o2)cc1", "note": "(stereo unspecified)", "Potency": "9.2 µM (active)"}
{"smiles": "CC1=CC(C)(C)NC(=S)N1NC(=O)c1ccccc1Cl", "Potency": "inactive"}
{"smiles": "O=C(NCc1ccc2c(c1)CCN2C(=O)c1ccccc1)c1ccccc1", "Potency": "inactive"}
{"smiles": "COc1ccc(S(=O)(=O)Nc2cc(C)on2)cc1NC(C)=O", "Potency": "inactive"}
{"smiles": "COc1cc(C(=O)NCC(c2ccc(Cl)cc2)N2CCOCC2)cc(OC)c1OC", "note": "(stereo unspecified)", "Potency": "inactive"}
{"smiles": "CCN(C(=O)CSc1nnc(C)n2c1cc1occc12)c1ccccc1", "Potency": "inactive"}
{"smiles": "Cc1oc2ncnc(N3CCCCC3)c2c1C(=O)N1CCN(c2cccc(Cl)c2)CC1", "Potency": "inactive"}
{"smiles": "O=C(c1ccco1)N(Cc1cccs1)c1ccc(O)cc1", "Potency": "inactive"}
{"smiles": "CCC(C)N(c1ccc(/C=C/c2ccnc3ccccc23)cc1)C(C)CC", "note": "(stereo unspecified)", "Potency": "inactive"}
{"smiles": "Cc1ccccc1CCNC(=O)C1CCN(c2nc3ccccc3nc2C(F)(F)F)CC1", "Potency": "inactive"}
{"smiles": "CCc1ccc(N(CC)C(=O)CCn2cnc3onc(-c4ccc(F)cc4)c3c2=O)cc1", "Potency": "inactive"}
{"smiles": "CC1CCCCC1NC(=O)/C(C#N)=C/C=C/c1ccccc1[N+](=O)[O-]", "note": "(stereo unspecified)", "Potency": "5.8 µM (active)"}
{"smiles": "COc1cc(Cn2c3ccc(NC(=O)CC(C)c4ccccc4)cc3c(=O)n2C)ccc1F", "note": "(stereo unspecified)", "Potency": "16.4 µM (active)"}
{"smiles": "CCCn1c(=N)c(C(=O)NCc2ccccc2)cc2c(=O)n3cccc(C)c3nc21", "Potency": "inactive"}
{"smiles": "Cc1ccc(C(=O)N2CCCC(c3ccccc3)=N2)cc1", "Potency": "inactive"}
{"smiles": "COc1ccc(C)cc1Nc1nc2ccccc2c2nnc(C)n12", "Potency": "inactive"}
{"smiles": "Cc1cc(C(=O)OCC(=O)NCc2ccco2)c(C)n1-c1ccccc1", "Potency": "4.61 µM (active)"}
{"smiles": "CCOC(=O)c1nnn(CC(=O)NC(=O)Nc2ccccc2F)c1C(=O)OCC", "Potency": "inactive"}
{"smiles": "CCOC(=O)c1cc2c(=O)n3ccccc3nc2n(Cc2ccco2)c1=NC(=O)c1ccc(F)cc1", "Potency": "inactive"}
{"smiles": "Cc1ccn2c(-c3csc(Nc4ccc(C(=O)O)cc4)n3)c(C)nc2c1", "Potency": "inactive"}
{"smiles": "CN(C)S(=O)(=O)c1ccc(C(=O)N(Cc2cccnc2)c2nc3c(F)cc(F)cc3s2)cc1", "Potency": "inactive"}
{"smiles": "NCCCNC(=S)NCCCN(Cc1ccc(Cl)cc1)c1ccc(Br)cn1", "Potency": "inactive"}
{"smiles": "O=C(CSc1oc(-c2ccco2)nc1S(=O)(=O)c1ccc(Cl)cc1)c1ccccc1", "Potency": "inactive"}
{"smiles": "COc1ccc(CN2CCc3nc(Nc4ccccc4)ncc3C2)c(OC)c1OC", "Potency": "inactive"}
{"smiles": "CCN(CC)CCCNC(=O)c1cc2c(=O)[nH]c3ccc(C)cc3c2s1", "Potency": "inactive"}
{"smiles": "C(=Nc1ccc(/C=C/c2ccnc3ccccc23)cc1)c1cc2c3c(c1)CCCN3CCC2", "Potency": "inactive"}
{"smiles": "O=c1c2cc(Br)ccc2nc(-c2cccc(Cl)c2)n1O", "Potency": "9.2 µM (active)"}
{"smiles": "COc1ccccc1CNC(=O)CS(=O)(=O)c1cccc2nsnc12", "Potency": "inactive"}
{"smiles": "COc1cc(OC)cc(C(=O)N[C@H](C(=O)Nc2nc3ccccc3[nH]2)C(C)C)c1", "Potency": "1.64 µM (active)"}
{"smiles": "COc1ccc(CNc2nc(-c3ccc(Cl)cc3)nn2C(=O)c2ccccc2)cc1", "Potency": "inactive"}
{"smiles": "Cc1ccc(-c2nnc3ccc(SCC(N)=O)nn23)cc1", "Potency": "inactive"}
{"smiles": "Cc1ccc(S(=O)(=O)N2CCN(c3nc(-n4cnc5ccccc54)nc4ccccc34)CC2)cc1", "Potency": "inactive"}
{"smiles": "COc1ccc(Cl)cc1NC(=O)CSc1nc2ccccc2c2nc(-c3ccccc3)nn12", "Potency": "inactive"}
{"smiles": "CC1CC(C)CN(C(=O)CSc2ccsc2[N+](=O)[O-])C1", "note": "(stereo unspecified)", "Potency": "inactive"}
{"smiles": "COc1ccccc1CCNS(=O)(=O)c1cn(C)nc1C", "Potency": "inactive"}
{"smiles": "COc1ccc(-c2cc(NCc3ccc(F)cc3)n3cnnc3n2)cc1", "Potency": "inactive"}
{"smiles": "COc1cc(NC(=O)Cn2nc(-c3ccc(C)c(C)c3)ccc2=O)cc(OC)c1", "Potency": "inactive"}
{"smiles": "CC[C@H]1CN2CCc3cc(OC)c(OC)cc3[C@@H]2C[C@@H]1C[C@H]1NCCc2cc(OC)c(OC)cc21", "Potency": "0.259 µM (active)"}
{"smiles": "COc1ccccc1NC(=O)c1cc(Cl)nnc1Cl", "Potency": "23.1 µM (active)"}
{"smiles": "Cc1ccc(C)c(N2CCN(C(=O)Cn3ncc4c(=O)oc5ccc(C)cc5c43)CC2)c1", "Potency": "inactive"}
{"smiles": "COc1cccc(-c2nc(S(=O)(=O)c3ccc(C)cc3)c(NCc3ccccc3)o2)c1", "Potency": "inactive"}
{"smiles": "CC1Cc2ccccc2N1S(=O)(=O)c1ccc(Cl)nc1", "note": "(stereo unspecified)", "Potency": "inactive"}
{"smiles": "COc1ccc(C2=Nn3c(nnc3-c3ccccc3OC)SC2)cc1OC1CCCC1", "Potency": "2.31 µM (active)"}
{"smiles": "Cc1nc2c(-c3ccccc3)c(C)nn2c(C)c1CCC(=O)NCCc1ccccc1", "Potency": "inactive"}
{"smiles": "Clc1ccc(C[n+]2cc(-c3ccccc3)n3c2CCC3)cc1", "Potency": "7.31 µM (active)"}
{"smiles": "Cc1ccc(C)c(Oc2c(C(F)(F)F)oc3c(CN4CCN(C)CC4)c(O)ccc3c2=O)c1", "Potency": "inactive"}
{"smiles": "CCOC(=O)c1nc(-c2ccc3c(c2)OCO3)[nH]c1C", "Potency": "13 µM (active)"}
{"smiles": "COCCNC(=O)c1ccc(S(=O)(=O)c2ccc(Cl)cc2)c(NC(C)=O)c1", "Potency": "inactive"}
{"smiles": "Cc1ccc(-c2ccc(CN3C(C)C(=O)N(Cc4cn(CCC5OCCCO5)nn4)CCS3(=O)=O)cc2)cc1", "note": "(stereo unspecified)", "Potency": "inactive"}
{"smiles": "O=C(Nc1ccccc1Cl)c1ccccc1S(=O)(=O)c1ccccc1[N+](=O)[O-]", "Potency": "inactive"}
{"smiles": "Cc1cc(C)cc(-n2ccnc2SCC(=O)Nc2nc3ccccc3s2)c1", "Potency": "inactive"}
{"smiles": "Cc1cccc(N2CCN(C(=O)c3ccc4c(c3)CCN4S(=O)(=O)c3ccccc3)CC2)c1C", "Potency": "23.1 µM (active)"}
{"smiles": "COc1ccc(N(CC(=O)Nc2cc(OC)ccc2OC)S(=O)(=O)c2c(C)noc2C)cc1", "Potency": "18.4 µM (active)"}
{"smiles": "CCOc1ccccc1CNC(=O)C1CCCN(S(=O)(=O)c2ccc3c(ccn3C)c2)C1", "note": "(stereo unspecified)", "Potency": "inactive"}
{"smiles": "CCN1CCN(C(c2ccc(C)cc2)c2c(O)cc(C)n(Cc3ccco3)c2=O)CC1", "note": "(stereo unspecified)", "Potency": "inactive"}
{"smiles": "Cc1cccn2c(=O)c(C(=O)NC(C)c3ccccc3)cnc12", "note": "(stereo unspecified)", "Potency": "inactive"}
{"smiles": "CCOc1ccc(CNC(=O)c2cc(-c3ccc(Cl)s3)nc3ccccc23)cc1", "Potency": "inactive"}
{"smiles": "COc1cc(C(=O)Nc2ccc(OCc3cc(=O)n4ccc(C)cc4n3)cc2)cc(OC)c1OC", "Potency": "inactive"}
{"smiles": "COc1ccc(Cn2c(-c3ccc(Cl)cc3)c[n+]3ccccc23)cc1", "Potency": "3.66 µM (active)"}
{"smiles": "CCc1ccc(CCC(=O)Nc2ccc(S(N)(=O)=O)cc2)o1", "Potency": "inactive"}
{"smiles": "CCc1ccc(NC(=O)CN2C(=O)COc3ccc(S(=O)(=O)N4CCCC4)cc32)cc1", "Potency": "inactive"}
{"smiles": "O=C(Nc1ccc(-c2nc3cc(NC(=O)c4ccccc4Cl)ccc3o2)cc1)c1ccccc1Cl", "Potency": "inactive"}
{"smiles": "CCOc1ccc(NC(=O)Cn2c(=O)n(CCCC(=O)NCc3ccc4c(c3)OCO4)c(=O)c3ccccc32)cc1", "Potency": "inactive"}
{"smiles": "c1ccc(CNCc2ccc(CNCc3ccccc3)cc2)cc1", "Potency": "inactive"}
{"smiles": "Cn1c(NCc2cccnc2)nc2cc(-c3ccc(F)cc3)sc2c1=O", "Potency": "inactive"}
{"smiles": "Cc1ccc2nc(CN3CCN(S(=O)(=O)c4ccc(C)c(C)c4)CC3)oc2c1", "Potency": "inactive"}
{"smiles": "CCOc1ccccc1N(CC)C(=O)c1cc2ccc3cccnc3c2[nH]1", "Potency": "inactive"}
{"smiles": "CC(=O)c1ccc(N2CCN(c3nc4c(S(=O)(=O)c5ccccc5)nnn4c4ccc(Cl)cc34)CC2)cc1", "Potency": "inactive"}
{"smiles": "COC(=O)c1ccc(NC(=O)c2cc(S(=O)(=O)N3CCC(C)CC3)cn2C)cc1", "Potency": "inactive"}
{"smiles": "CCN(CC)S(=O)(=O)c1ccc(NC(=O)c2cnc(C)cn2)cc1", "Potency": "inactive"}
{"smiles": "Cc1cc(C(=O)Nc2cccc(C(F)(F)F)c2)c2c(C)nn(-c3cccc(F)c3)c2n1", "Potency": "18.4 µM (active)"}
{"smiles": "O=C(Nc1ccc2nc(SCC(=O)N3CCc4ccccc43)sc2c1)c1ccccc1F", "Potency": "inactive"}
{"smiles": "O=C(c1ccc(Cl)cc1)n1nc(-c2cccnc2)nc1NCc1ccc(F)cc1", "Potency": "inactive"}
{"smiles": "Cc1cccc(NC(=S)NCc2ccc3[nH]c4c(c3c2)CCCC4)c1", "Potency": "16.4 µM (active)"}
{"smiles": "CCc1nc2onc(C)c2c(=O)n1CC(=O)O", "Potency": "inactive"}
{"smiles": "Cc1ccc(N2CCN(C(=O)CCc3c(C)nc4c(c3C)c(=O)n(C)c(=O)n4C)CC2)c(C)c1", "Potency": "inactive"}
{"smiles": "CSc1ccccc1NC(=O)c1cc(Cl)sc1Cl", "Potency": "inactive"}
{"smiles": "COc1ccc(OC)c(CNC(=O)Cn2nc(C)c3c(C)n(-c4ccccc4)nc3c2=O)c1", "Potency": "inactive"}
{"smiles": "CCn1cc(C(=O)OCC(=O)Nc2cc(C)cc(C)c2)c(=O)c2ccc(C)nc21", "Potency": "inactive"}
{"smiles": "Cc1ccc(Oc2c(C(F)(F)F)oc3c(CN4CCCCC4)c(O)ccc3c2=O)cc1", "Potency": "inactive"}
{"smiles": "Cc1ccc(S(=O)(=O)N(CC(=O)Nc2cccc([N+](=O)[O-])c2)Cc2ccc(Cl)cc2)cc1", "Potency": "inactive"}
{"smiles": "CCOC(=O)C1=CC[C@@H](c2ccccc2)N(S(=O)(=O)c2ccc(C)cc2)[C@H]1c1cccc(OC)c1", "Potency": "inactive"}
{"smiles": "O=C1O/C(=C\\c2ccc(O)cc2)C(O)=C1c1ccc(O)cc1", "Potency": "inactive"}
{"smiles": "CCOc1ccc(N=C2NC(=O)S/C2=C\\c2ccc(O)cc2)cc1", "Potency": "inactive"}
{"smiles": "O=C(CO/N=C/c1ccccc1O)NNC(=O)c1ccccc1Cl", "Potency": "inactive"}
{"smiles": "CCCn1nnc2sc3c(c2c1=O)CCC(C)C3", "note": "(stereo unspecified)", "Potency": "inactive"}
{"smiles": "CCOc1ccc(CC(=O)NCCc2csc3nc(-c4ccccc4F)nn23)cc1", "Potency": "inactive"}
{"smiles": "Cc1ccccc1-c1cc(C(=O)NCc2cccs2)n(CC2CC(c3cccnc3)=NO2)n1", "note": "(stereo unspecified)", "Potency": "18.4 µM (active)"}
{"smiles": "CCCN(CCC)C(=O)C(Cc1ccccc1)NS(=O)(=O)c1ccc2c(c1)c(=O)n(C)c(=O)n2C", "note": "(stereo unspecified)", "Potency": "inactive"}
{"smiles": "Cc1cn(C)c(CC(=O)NCc2ccccc2)c1C(=O)O", "Potency": "inactive"}
{"smiles": "Cc1cccc(OCCSc2nc3ccccc3n2CC(=O)N2CCCCC2)c1C", "Potency": "inactive"}
